Measurements from PubChem BioAssay AID588852 (The Scripps Research Institute Molecular Screening Center, 2011).
Out of some 360,000 compounds screened, about 4,600 (1.3%) were called active.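 Rule for the calls: active = percent inhibition above its own plate's cutoff, namely the mean of that plate's compound wells plus 3 SD; inactive = the rest.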 What follows is part of a selection rich in actives, with near analogues and random picks from the rest.

The molecules below were run against Muscarinic acetylcholine receptor M1 (Homo sapiens) (UniProt P11229) (assay: CHRM1 blockers of acetylcholine calcium response – CHO-K1 cells, Fluo-8 calcium fluorescence, 1536-well, primary screen (AID 588852;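 note: peak over basal fluorescence ratio during 140 s after agonist addition; 0% = ACh EC80 plus DMSO and 100% = DMSO alone without agonist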)). Settings: CHO-K1 hM1, Fluo-8 calcium fluorescence, ACh EC80 antagonist; at 3 µM; hits give high values.
Chain of Muscarinic acetylcholine receptor M1 (Homo sapiens) (P11229 whole entry, looked up): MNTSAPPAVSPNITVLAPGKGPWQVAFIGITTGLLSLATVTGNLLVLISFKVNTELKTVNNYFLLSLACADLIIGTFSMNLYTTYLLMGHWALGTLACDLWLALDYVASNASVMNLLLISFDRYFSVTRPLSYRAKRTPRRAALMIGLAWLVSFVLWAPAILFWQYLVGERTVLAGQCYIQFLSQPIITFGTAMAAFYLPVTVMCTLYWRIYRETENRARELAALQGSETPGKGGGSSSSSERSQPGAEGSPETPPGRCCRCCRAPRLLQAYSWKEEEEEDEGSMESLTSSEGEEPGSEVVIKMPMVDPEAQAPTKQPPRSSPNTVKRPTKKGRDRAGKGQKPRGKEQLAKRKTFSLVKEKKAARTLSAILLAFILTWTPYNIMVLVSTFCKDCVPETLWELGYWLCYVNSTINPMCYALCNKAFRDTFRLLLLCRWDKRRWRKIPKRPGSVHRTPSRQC

| Compound | inhibition |
| --- | --- |
| CCCc1nnc(SCC(=O)Nc2ccc(C(=O)OCC)cc2)o1 | 9% (inactive) |
| C=CCOc1ccc(/C=C/C(=O)OCC(=O)NCC2CCCO2)cc1 (centres undefined) | -1.61% (inactive) |
| Cc1ccccc1C(OCC(O)CN1CCCCC1CCO)c1ccccc1 (centres undefined) | 28.9% (active) |
| N#C/C(=C/c1ccc(N2CCCCC2)o1)C(=O)NCCc1c[nH]c2ccccc12 | 44.3% (active) |
| CCc1ccc[n+](-c2nc([O-])sc2C=O)c1 | -4.29% (inactive) |
| CCOc1ccc(CCNC(=O)COC(=O)C2CCN(c3ccc(C(F)(F)F)cn3)CC2)cc1OCC | 38.9% (active) |
| CCOC(=O)c1ccccc1NS(=O)(=O)c1c(C)nc2sccn2c1=O | 6.39% (inactive) |
| OCCC1CN(Cc2ccc3nsnc3c2)CCN1C1CCCC1 (centres undefined) | 45.8% (active) |
| COc1ccc(C(=O)NC2CC(C)(C)Cc3c2cnn3-c2ccccc2C)o1 (centres undefined) | 0.26% (inactive) |
| CN[C@H]1C[C@H]2c3cc(Oc4ccccc4C)ccc3CCN2C(=O)[C@H]1[C@H](C)O | -8.68% (inactive) |
| CC(=O)N1CCc2c(sc(NC(=O)CCS(=O)(=O)c3ccc(C)cc3)c2C(N)=O)C1 | -9.37% (inactive) |
| Cc1nc2cc(NC(=O)Nc3cccc(F)c3)ccc2n1C | -17.2% (inactive) |
| CCCCCCCCCCOC(=O)Cn1c(COc2cccc(OC)c2)[n+](C)c2ccccc21 | 58.2% (active) |
| C=C(C)c1cccc(C(C)(C)NC(=O)NCCN(CC)CC)c1 | 82.6% (active) |
| COC(CCN(C)C)(c1ccccc1)c1ccccc1 | 60.4% (active) |
| O=C1NC(O)CCN1C1CC(O)C(CO)O1 (centres undefined) | 4.13% (inactive) |
| CCOC(=O)c1ccn(S(=O)(=O)c2ccc(C)cc2)c1-c1ccccc1 | 13.3% (inactive) |
| CC(C)N1CCC(N2CCN(Cc3cccnc3)CC2CCO)CC1 (centres undefined) | -8.8% (inactive) |
| CS(=O)(=O)c1ccccc1C(=O)Nc1ccc2sccc2c1 | -10.3% (inactive) |
| CC(C)(C)C(=O)NC1CC2CCCC(C1)N2C(=O)Nc1ccccc1F (centres undefined) | -7.35% (inactive) |

| Compound | inhibition |
| --- | --- |
| CCOc1ccc(NC(=O)COc2ccc(S(=O)(=O)N3CCCC3)cc2)cc1 | 16% (inactive) |
| Cc1ccc(CN2CC(C(=O)NNC(=O)Cn3ccc(C(F)(F)F)n3)CC2=O)cc1 (centres undefined) | -4.1% (inactive) |
| COC(=O)C1=C(C)N(C)C(=O)NC1c1ccc([N+](=O)[O-])o1 (centres undefined) | 0.09% (inactive) |
| O=C(Nc1cccc2ccccc12)c1[nH]c(-c2ccccc2)c2c1C(=O)N(C1CC1)C2=O | -24.4% (inactive) |
| Cc1nn(Cc2ccc(C(=O)N3N=C(C(F)F)CC3(O)C(F)F)cc2)c(C)c1[N+](=O)[O-] (centres undefined) | -0.52% (inactive) |
| COc1ccc(-c2nc3ccc(Br)cn3c2Cc2ccc(C)cc2)cc1OC | -18.2% (inactive) |
| NC(c1csc(NC(=O)Nc2ccccc2Oc2ccccc2)n1)c1ccccc1Cl (centres undefined) | -3.63% (inactive) |
| CCOC(=O)Nc1ccc2c(c1)N(C(=O)CCCl)c1ccccc1[S@]2=O | -17.2% (inactive) |
| Cc1onc(C(=O)NN)c1C(=O)N1CCN(C(c2ccccc2)c2ccccc2)CC1 | 4.44% (inactive) |
| CN(C)C(=O)c1cccc(-c2cnc3c(NC=O)cc(-c4ccc(F)cc4)cn23)c1 | -4.58% (inactive) |
| CCOC(=O)[C@H]1Nc2ccc(Cl)cc2[C@@H]2[C@H]1C1CC(c3ccccc31)N2C(=O)OCc1ccccc1 (some centres undefined) | 6.68% (inactive) |
| CCCOc1ccc(N2CC(C(=O)Nc3ccccn3)CC2=O)cc1 (centres undefined) | -17.6% (inactive) |
| Cc1ccc(-c2ccnc3nc(Sc4ncc(C(F)(F)F)cc4Cl)nn23)cc1 | -1.4% (inactive) |
| COc1ccccc1-c1cc2nc(NCc3cccc(Cl)c3)ccn2n1 | -15.4% (inactive) |
| CCN(CC)CCNC(=O)c1ccc(NC(=O)c2c(F)cccc2Cl)cc1 | -0.98% (inactive) |
| CCCCNC(=O)CSc1nc2ccc(NC(=O)CSc3nnc(COc4ccccc4C)n3C)cc2s1 | -13.4% (inactive) |
| Cc1cccc(C)c1NC(=O)c1ccc(CN2CCc3ccccc3C2)cc1 | 4.61% (inactive) |
| Cc1ccc(CC(=O)Nc2ccc(S(=O)(=O)N3CCOCC3)cc2)cc1C | -11.9% (inactive) |
| CCCCN1C(N)=NC[C@@H]1Cc1ccccc1 | -1.32% (inactive) |
